High-throughput results as filed in PubChem BioAssay.
VDR inh – Inhibitors of the vitamin D receptor (VDR): qHTS | Vitamin D3 receptor (Homo sapiens), P11473 | VDR-SRC2-3 peptide fluorescence polarization, 2 h | Potency, µM, inactives show max response, negative = inhibition, usual class: inhibitors | AID 504847, 2011 | actives 0.93% (n = 400,000); note: % is set by controls: 0 for no effect and ±100 for the full control effect
Target sequence (P11473 whole entry, looked up): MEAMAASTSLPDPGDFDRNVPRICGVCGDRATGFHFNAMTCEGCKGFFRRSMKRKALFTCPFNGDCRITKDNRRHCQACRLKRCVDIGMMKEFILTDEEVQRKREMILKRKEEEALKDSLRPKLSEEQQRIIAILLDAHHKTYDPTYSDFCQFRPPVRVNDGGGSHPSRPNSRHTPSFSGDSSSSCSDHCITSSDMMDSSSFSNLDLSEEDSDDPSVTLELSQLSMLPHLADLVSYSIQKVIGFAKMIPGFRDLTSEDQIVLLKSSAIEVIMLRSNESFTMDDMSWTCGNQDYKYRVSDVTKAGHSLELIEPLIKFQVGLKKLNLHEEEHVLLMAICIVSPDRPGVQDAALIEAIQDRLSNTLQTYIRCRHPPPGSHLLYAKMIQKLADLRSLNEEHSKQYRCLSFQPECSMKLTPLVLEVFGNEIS
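After 23 nl compound addition and a short centrifugation, plates sat for 2 hours at ambient temperature; polarization of fluorescence then indicated loss of VDR binding to peptide SRC2-3.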
Tb PFK inh – qHTS Assay to Find Inhibitors of T. brucei phosphofructokinase; ATP-dependent 6-phosphofructokinase (Trypanosoma brucei brucei), O15648; T. brucei PFK, ADP-Glo luminescence; Potency, µM (series often up to 57.5 µM), for the others: top-dose activity, negative = inhibition, actives largely listed as inhibitors; actives 0.17% (n = 330,000);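 note: 0% = uninhibited 1x PFK enzyme wells and -100% = no-enzyme wells; nearly all actives have a fitted effect of over 60% in size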
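Luminescent ADP detection (ADP-Glo, two-step: ATP depletion then ADP-to-ATP conversion for luciferase) reported PFK activity after 45 min room-temperature reaction of 1.25 nM enzyme with 0.5 mM F6P and 0.1 mM ATP at pH 8.0.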
TDP1 inh – qHTS Assay for Inhibitors of Tyrosyl-DNA Phosphodiesterase (TDP1); recombinant TDP1, AlphaScreen DNA substrate cleavage; Potency, µM (series often up to 130 µM), for the others: at the top dose activity change, negative = inhibition, actives largely listed as inhibitors; AID 485290, 2010; actives 0.28% (n = 350,000); note: % is set by controls: 0 for no effect and ±100 for the full control effect; nearly all actives have a fitted effect of over 40% in size
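Enzyme-compound mixtures sat 15 min at room temperature, followed by a 5 min reaction with 15 nM final substrate and 10 min with AlphaScreen beads. Recombinant human Tdp1 was used at 1 nM final.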
PLK1 PBD block – qHTS for Inhibitors of PLK1-PDB (polo-like kinase 1 - polo-box domain): Primary Screen; Potency, µM, for the others: max response, negative = inhibition, hits mostly inhibitors; actives 2.8% (n = 360,000); Plk1 PBD binding of FITC phosphopeptide, fluorescence polarization; Serine/threonine-protein kinase PLK1 (Homo sapiens), P53350; note: series mostly up to about 57 µM; % is set by controls: 0 for no effect and ±100 for the full control effect; nearly all actives have a fitted effect of over 65% in size
Pin1 inhibitor – qHTS Assay to Find Inhibitors of Pin1; Peptidyl-prolyl cis-trans isomerase NIMA-interacting 1 (Homo sapiens), Q13526; Pin1 FP peptide displacement, HiFluor488, 10 min; Potency, µM (series often up to 115 µM), for inactives: at the highest dose activity, negative = inhibition, usual class: inhibitors; actives 0.009% (n = 390,000); AID 504891, 2011; active = well fitted inhibition curve with a large enough effect in the polarisation, with a control signal flat, not every such curve was filed as active; inconclusive = small, poorly fitted or top-dose-only effect, or effect the other way, or a change in a side signal; inactive = no such curve, though single readings can be large or run the other way; the % refers to the polarisation; note: % is set by controls: 0 for no effect and ±100 for the full control effect
Target sequence (Q13526 whole entry, looked up): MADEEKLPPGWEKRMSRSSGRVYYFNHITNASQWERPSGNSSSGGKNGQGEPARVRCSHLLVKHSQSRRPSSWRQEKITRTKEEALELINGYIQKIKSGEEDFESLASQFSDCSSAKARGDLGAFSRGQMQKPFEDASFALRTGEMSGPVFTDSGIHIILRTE
ASM inhibitor – Inhibitors of Secretory Acid Sphingomyelinase (S-ASM): qHTS. Sphingomyelin phosphodiesterase (Homo sapiens), P17405. placental ASM, HMU-PC fluorogenic substrate, 60 min. Potency, µM (doses to about 57.5 µM), for the others: top-dose activity change, negative = inhibition, hits mostly inhibitors. actives 0.006% (n = 340,000)
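Fluorescence read-out (Ex 386 nm, Em 447 nm) after stopping the reaction at pH 10. Enzyme: ASM from human placenta; substrate HMU-PC0, 9 uM final; 60 min, 37 °C. Compound preincubation 10 min, ambient temperature.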
TbPYK inh – qHTS of Trypanosoma Brucei Inhibitors: Confirmatory Assay for Cherry-picked Compounds; recombinant TbPYK, Kinase-Glo ATP luminescence; AID 720569, 2013; shares compounds with PLK1 PBD block; Potency, µM (doses to about 76.9 µM), inactives show at the top dose activity change, negative = inhibition, hits mostly inhibitors; actives 67% (n = 890); note: % is set by controls: 0 for no effect and ±100 for the full control effect; nearly all actives have a fitted effect of over 70% in size
TbPYK orthogonal – qHTS of Trypanosoma Brucei Inhibitors: Orthogonal Assay for Cherry-picked Compounds; shares compounds with PLK1 PBD block; Potency, µM (series often up to 76.9 µM), for the others: at the top dose activity change, negative = inhibition, actives largely listed as inhibitors; recombinant TbPYK, ADP-Glo luminescence, 60 min; actives 62% (n = 890); AID 720584, 2013; note: % is set by controls: 0 for no effect and ±100 for the full control effect; nearly all actives have a fitted effect of over 75% in size
The depositor's hits bear a star; ? = inconclusive; / = not tested or not shown; [ ] = dose if it differs, or a comment. The list is not random: actives were taken first. Their share in the collection is about 3.1%. Unless noted, calls come from the whole dose curve; as a rule, active = well fitted curve in the direction sought with a large enough effect; inconclusive = small, poorly fitted or top-dose-only effect, or another doubt; inactive = no such curve, though single readings can be large; an effect the other way counts as inactive or inconclusive. Potency is the fitted concentration of half-maximal effect.

SMILES	VDR inh	Tb PFK inh	TDP1 inh	PLK1 PBD block	Pin1 inhibitor	ASM inhibitor	TbPYK inh	TbPYK orthogonal
CCCCC1(C)OC(=O)C(=Cc2ccc(-c3ccc(Cl)c(C(=O)O)c3)o2)C(=O)O1 (stereo not drawn)	22µM*	-1%	/	4.2µM*	/	?	16µM*	32µM*
COc1ccc2[nH]c(=O)c(CN(C3CCCCC3)C(c3nnnn3Cc3ccco3)C(C)C)cc2c1 (stereo not drawn)	?	3%	0%	?	?	2%	/	/
O=C(CCC(=O)NCCO)NCCO	-10%	-3%	4%	1%	1%	-2%	/	/
CC1(C)Cc2nc(-c3ccccc3)nc(SCC(=O)N3CCCC3)c2CO1	-9%	-5%	5%	-21%	3%	-2%	/	/
CCCC[C@H]1CCCO[C@@](C(=O)NCCN2CCOCC2)(C(F)(F)F)C1	-15%	/	1%	/	0%	/	/	/
Oc1ccc(/C=N/N2CCCCC2)c(O)c1O	?	-6%	/	11µM*	?	-2%	32µM*	35µM*
C[C@@H](C1[C@@H](O)CC2C3C=CC4C[C@@H](O)CC[C@]4(C)[C@H]3CC[C@@]21C)[C@@H]1CCCCN1 (stereo partly drawn)	-11%	/	4%	/	/	/	/	/
CCOC(=O)c1scc(-c2ccc(C)cc2)c1S(=O)(=O)Nc1ccc(F)c(F)c1	11%	/	5%	/	-2%	/	/	/
COc1ccc(C(=O)c2ccccc2)cc1	11%	1%	-2%	-11%	1%	-1%	/	/
Cc1cc(NC(=O)CSc2nc(N)c(NC(=O)c3ccccc3)c(=O)[nH]2)no1	-5%	1%	8%	-15%	9%	9%	/	/
Cc1ccc(Cn2c(C(C)Nc3nc(-c4ccc(Cl)c([N+](=O)[O-])c4)cs3)nc3cc(C(F)(F)F)ccc32)cc1 (stereo not drawn)	-11%	/	/	-29%	?	-2%	/	/
Cc1ccc(NC(=O)N2CC3CCCN3c3ccccc32)c(C)c1 (stereo not drawn)	-3%	/	11%	/	0%	/	/	/
c1ccc(Cn2nnnc2-c2ccco2)cc1	-7%	-2%	-3%	-4%	-6%	-2%	/	/
Cc1ccc2c(c1)sc[n+]2Cc1ccccc1	25µM*	8%	5%	3µM*	6%	-3%	-20%	?
O=C1C2C(C(=O)N1/N=C/c1ccc(N3CCCCC3)o1)C1C=CC2C12CC2 (stereo not drawn)	89µM*	-4%	-2%	-4%	7%	30%	28µM*	32µM*
OC[C@@H]1CCC[C@@H](n2cnc3c(=S)nc[nH]c32)O1	-14%	/	1%	/	-6%	/	/	/
N#C/C(=C/c1ccc(N2CCOCC2)o1)c1ccc(Br)cc1	35µM*	-19%	8%	17%	?	?	?	35µM*
CC(=O)SC(C[N+](=O)[O-])c1cn(C(C)=O)c2ccccc12 (stereo not drawn)	45µM*	?	7%	4.2µM*	10%	-3%	?	?
O=C(Nc1ccc2oc(-c3cc(Br)ccc3Cl)nc2c1)c1cc2ccccc2o1	-3%	/	3%	/	15%	/	/	/
CCC(NC(=O)Nc1cc(OC)ccc1OC)c1c(-n2cccc2)sc2c1CCN(CC)C2 (stereo not drawn)	3%	/	14%	/	38%	/	/	/
Cn1c(=O)[nH]c(=O)c2c1nc(SCC(=O)O)n2Cc1ccccc1	-19%	0%	6%	-10%	-2%	8%	?	?
Cc1cc(C)cc(N2C(=O)C=CC2=O)c1	40µM*	/	/	3µM*	2%	3%	10µM*	14µM*
CCOC(=O)c1cnc2ccc(OCC)cc2c1NCc1cccnc1	6%	-5%	4%	-3%	17%	/	-3%	-3%
COc1ccc(NC(=O)Nc2nnc(SCC(=O)Nc3cccc(C)c3C)s2)cc1	4%	/	5%	/	2%	/	/	/
CC1(C)Cc2c(C#N)c(SCC(=O)c3ccccc3)nc(N3CCOCC3)c2CO1	?	-9%	1%	-21%	6%	4%	10µM*	11µM*
SMILES	VDR inh	Tb PFK inh	TDP1 inh	PLK1 PBD block	Pin1 inhibitor	ASM inhibitor	TbPYK inh	TbPYK orthogonal
CC(C)(C)OC(=O)Cc1nnc(-c2cc3ccccc3[nH]2)s1	/	/	1%	/	11%	/	/	/
CC(C)(C)c1ccc(C(=O)N/C(=C\c2ccco2)C(=O)Nc2ccccc2C(=O)O)cc1	-17%	-18%	8%	-19%	?	6%	?	-26%
O=S(=O)(O)c1ccc2c(N=Nc3ccc(S(=O)(=O)O)c4ccccc34)c(O)c(S(=O)(=O)O)cc2c1	-3%	/	?	/	/	/	/	/
NCCCC[C@H](NC(=O)[C@H](CS)NC(=O)[C@@H](N)Cc1cnc[nH]1)C(=O)N[C@@H](Cc1ccccc1)C(=O)N[C@@H](Cc1c[nH]c2ccccc12)C(=O)N[C@@H](Cc1c[nH]c2ccccc12)C(=O)O	-15%	/	21%	/	/	/	/	/
CC(C)CCNC(=O)NC(=O)CSc1ccc(S(=O)(=O)N2CCOCC2)cn1	18%	-8%	-1%	?	1%	-2%	16µM*	14µM*
CN1CCN(S(=O)(=O)c2ccc(N3CCN(c4ccc(O)cc4)CC3)c([N+](=O)[O-])c2)CC1	-7%	-14%	1%[0.505 µM]	-1%	-6%	-5%	11µM*	18µM*
CC1=CC(=Nc2c(C)n(C)n(-c3ccccc3)c2=O)C=C(C)C1=O	-3%	-3%	5%	-5%	-1%	-7%	-26%	-7%
CCN1C(=O)/C(=C/C=C2/Sc3ccc4ccccc4c3N2CCO)SC1=S	3%	-5%	3%	-9%	40%	3%	16µM*	?
O=C1C(=Cc2ccc(Cl)cc2)CCc2ccccc21	/	/	/	2%	/	/	25µM*	7%
CCc1ccc(NC(=O)C2CCCN(S(=O)(=O)c3c(C)noc3/C=C/N(C)C)C2)cc1 (stereo not drawn)	-19%	/	-1%	/	17%	/	/	/
